Laboratory results: PubChem BioAssay
Results filed as inconclusive are left out. Activity calls are given as the source filed them.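 The calls were made as follows, unless noted: active = GFP response above 150% of the DMSO control; inconclusive = Fewer than 70 cells counted for a yeast strain; inactive = the rest.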

Experiments:
[1] = rapamycin-like changes in RPL19A-GFP expression – cell-based, S. cerevisiae, multiplex flow cytometry, primary screen (AID 1862; in the data active = percent of DMSO control GFP below about 86%;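 also: lower values mimic rapamycin by blocking the RPL19A rise seen in DMSO cells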); details: S. cerevisiae RPL19A-GFP strain, flow cytometry fluorescence, 3 h; at 10 µM; stronger effect = lower value
[2] = TOR pathway GLN3 branch reporter MEP2-GFP changes – S. cerevisiae, multiplex flow cytometry, primary screen (AID 1867;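 active = GFP response, as percent of the DMSO control, above the screen-wide mean plus 3 SD, about 139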;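 also: median GFP channel fluorescence of barcode-gated MEP2-GFP cells measured by flow cytometry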); details: S. cerevisiae MEP2-GFP strain, 3 h, at 10 µM, stronger effect = higher value, 100% means same as DMSO wells
[3] = TOR pathway RTG branch CIT2 reporter changes – S. cerevisiae, GFP fusion, multiplex flow cytometry, primary screen (AID 1870;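 active = percent response above a set limit, the screen-wide mean plus 3 SD, cut at about 130% in these data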;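 also: barcoded CIT2-GFP strain pooled with four other GFP strains with rapamycin as positive control; median GFP fluorescence per well over plate mean of DMSO wells so 100% = DMSO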); details: S. cerevisiae CIT2-GFP expression, 3 h, at 10 µM, stronger effect = higher value
[4] = TOR pathway LAP4-GFP level changes – S. cerevisiae, multiplex flow cytometry, primary screen (AID 1873;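 active = GFP signal, as percent of the solvent control, above the screen mean plus 3 SD, about 149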); details: S. cerevisiae LAP4-GFP expression, 3 h, at 10 µM, stronger effect = higher value
[5] = yeast AGP1-GFP level changes, GLN3 branch – cell-based, multiplex flow cytometry, S. cerevisiae, primary screen (AID 1887;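 active = GFP signal above the screen-wide mean plus 3 SD, that is over about 124.5% of the solvent control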;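 also: AGP1-GFP fusion strain of S. cerevisiae within a five-strain barcoded multiplex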); details: 3 h, at 10 µM, stronger effect = higher value
[6] = hit retest on RPL19A-GFP reporter strain – cell-based, S. cerevisiae, flow cytometry, cherry picks, mother/daughter gates, confirmation (AID 2270;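 active = GFP response below 50% of the DMSO control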); details: 3 h, at 10 µM, stronger effect = lower value, 100 = same GFP as DMSO wells
[7] = yeast TOR pathway reporter LAP4-GFP change – cell-based, cherry picks, flow cytometry, mother/daughter gates, confirmation (AID 2271;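 active = GFP response above 150% of the DMSO control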;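 also: ratio of sample to DMSO plate mean so 100% equals DMSO level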); details: S. cerevisiae LAP4-GFP strain, 3 h, at 10 µM, stronger effect = higher value, 100 means same as DMSO control
[8] = TOR pathway reporter MEP2-GFP, retest of hits – S. cerevisiae, flow cytometry GFP, cherry picks, confirmation (AID 2272);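 also: ratio of well signal to plate DMSO mean so 100% equals DMSO level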; details: S. cerevisiae MEP2-GFP strain, 3 h, at 10 µM, stronger effect = higher value
[9] = TOR pathway CIT2 reporter hit retest – S. cerevisiae, GFP fusion, cherry picks, mother/daughter gates, confirmation (AID 2274;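 active = GFP response above 150% of the DMSO level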); details: S. cerevisiae CIT2-GFP strain, flow cytometry, 3 h, at 10 µM, stronger effect = higher value
[10] = reduced mouse 2C T cell binding to pMHC/ICAM-1 vesicles – MLPCN validation set, flow cytometry, LFA-1/ICAM-1 modulator project, pilot screen (AID 2523;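 active = response below a set limit, under 55% cells CD8-positive and vesicle-bound, and CD8 cells' 90th-percentile brightness under 279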;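 as to vesicle binding response: mean PE anti-B7-1 fluorescence of CD8+ cells relative to row control; 100% = QL9-loaded vesicles with DMSO vehicle in the same plate row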); details: 2C mouse CD8+ T cells, at 7 µM, stronger effect = lower value; double positive events: measured here: CD8+/vesicle+ event percentage
[11] = target: Integrin beta-1 (Homo sapiens) + Integrin alpha-4 (Homo sapiens) (UniProt P13612+P05556); assay: alpha4beta1 integrin LIBS antibody binding reduction – U937 cells, HUTS-21 mAb, flow cytometry, validation set, VLA-4 allosteric modulator project, pilot screen (AID 2674;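 active = inhibition above 50%, about 3 SD of the validation set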;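 also: antibody binding induced by the VLA-4 ligand LDV present at three times its Kd; 0% = LDV ligand with antibody and no compound and 100% = antibody without LDV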); details: HUTS-21 LIBS mAb binding, at 6.7 µM, stronger effect = higher value, binding induced by LDV ligand
[12] = calorie-restriction mimetic ROS inhibitors, yeast – validation compound set, pilot screen (AID 2706;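 active = superoxide response below 65% of plate, a cut near 3 SD across the whole screen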;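 also: yeast exposed to compound for one week at 30 degrees C before staining; 100% = mean of all compound wells on the same plate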); details: S. cerevisiae aging, superoxide DHE fluorescence; at 10 µM; stronger effect = lower value
[13] = target: Beta-adrenergic receptor kinase 1 (Homo sapiens) (UniProt P25098); assay: GRK2 binders displacing RNA aptamer, biochemical, validation, human GRK2, bead flow cytometry (AID 488806;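 active = aptamer binding inhibition above 30%, about 3 SD of noise from non-fluorescent compounds; inactive = inhibition at or below 30%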); details: bead-bound GRK2, FAM-aptamer displacement, at 10 µM, stronger effect = higher value
[14] = target: Beta-2 adrenergic receptor (Homo sapiens) (UniProt P07550); assay: agonist-induced loss of surface beta2AR – cell-based, FAP fluorogen, flow cytometry, validation set, pilot screen (AID 504459;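 active = percent response above 42, roughly 3 SD of non-fluorescent test compounds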;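 also: agonist-driven loss of surface beta2AR via internalization measured by FAP dye flow cytometry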); details: Am2.2-beta2AR cells, at 10 µM, stronger effect = higher value
[15] = target: AP-2 complex subunit beta (Homo sapiens) (UniProt P63010); assay: beta-arrestin/AP2 interaction blockers – biochemical, validation set, GST-AP2 beads, flow cytometry, pilot screen (AID 504541;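 active = inhibition above 54%, about 3 SD of non-fluorescent compounds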;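 also: AP2 carries R879A mutation and is captured from E. coli lysate; bead-bound FITC arrestin peptide fluorescence measuring arrestin peptide binding to AP2; 0% = DMSO wells and 100% = excess unlabeled arrestin peptide control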); details: FITC arrestin peptide, at 10 µM, stronger effect = higher value, AP2 beta2 appendage fragment, R879A mutant
[16] = cytosolic pH regulators acting via V-ATPase – S. cerevisiae, pHLuorin, HTS validation (AID 504600; in the data active = response above about 15%;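 also: plate controls were DMSO for no effect and reference compound for full effect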); details: V-ATPase proton transport, at 10 µM, stronger effect = higher value
[17] = tested on: anti-desmoglein-3 scFv antibody binding to human DSG3; assay: blockers of pathogenic pemphigus antibody–desmoglein-3 binding – biochemical, validation compound set, bead-based, flow cytometry, pilot screen (AID 588368;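 active = binding below the plate cutoff, the plate median minus 3 SD, with a reading above zero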;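 also: signal is the median channel fluorescence of bead-bound GFP antibody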); details: Protein G beads, DSG3-Fc, scFv-GFP binding, at 10 µM, stronger effect = lower value
[18] = Nile Red efflux blockade in pump-expressing yeast – validation compound set, multiplex, phenotypic, pilot screen (AID 588506;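 active = efflux inhibition above 0.42, the validation set average plus 4 SD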;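 also: Nile Red retained in cells so higher fluorescence means more efflux inhibition; 0 = negative control wells and 1 = enniatin B 25 µM full block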); details: S. cerevisiae pump-expressing triplex, Nile Red efflux flow cytometry; at 10 µM; stronger effect = higher value; the pumps come from Candida albicans
[19] = target: ATP-binding cassette sub-family B member 6 (Homo sapiens) (UniProt Q9NP58); assay: blockers of ABCB6-driven porphyrin uptake – K562-ABCB6 cells, flow cytometry, validation set, pilot screen (AID 588550;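 active = inhibition above the screen-wide mean plus 3 SD, about 51%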;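 also: 0% = DMSO wells and 100% = benzethonium chloride 70 µM positive control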); details: K562-ABCB6 porphyrin accumulation, 1 h, at 10 µM, stronger effect = higher value
[20] = AML differentiation inducers, ER-HoxA9 marrow cells – cell-based, GFP/MAC1 double positive, flow cytometry, validation set, primary screen (AID 588685;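 active = differentiation response of at least 50%, scaled between solvent and reference control, from cells with both markers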;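 also: compound exposure lasts four days before antibody staining and flow analysis; 0% = DMSO wells and 100% = 5 µM fulvestrant positive control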); details: stronger effect = higher value, normalized: vehicle 0, fulvestrant 100
[21] = measured here: daughter cell gate
[22] = measured here: mother cell gate
[23] = measured here: daughter cell gate response
[24] = measured here: mother cell gate response

Sequence of Integrin beta-1 (Homo sapiens) + Integrin alpha-4 (Homo sapiens) (P05556 whole entry, looked up): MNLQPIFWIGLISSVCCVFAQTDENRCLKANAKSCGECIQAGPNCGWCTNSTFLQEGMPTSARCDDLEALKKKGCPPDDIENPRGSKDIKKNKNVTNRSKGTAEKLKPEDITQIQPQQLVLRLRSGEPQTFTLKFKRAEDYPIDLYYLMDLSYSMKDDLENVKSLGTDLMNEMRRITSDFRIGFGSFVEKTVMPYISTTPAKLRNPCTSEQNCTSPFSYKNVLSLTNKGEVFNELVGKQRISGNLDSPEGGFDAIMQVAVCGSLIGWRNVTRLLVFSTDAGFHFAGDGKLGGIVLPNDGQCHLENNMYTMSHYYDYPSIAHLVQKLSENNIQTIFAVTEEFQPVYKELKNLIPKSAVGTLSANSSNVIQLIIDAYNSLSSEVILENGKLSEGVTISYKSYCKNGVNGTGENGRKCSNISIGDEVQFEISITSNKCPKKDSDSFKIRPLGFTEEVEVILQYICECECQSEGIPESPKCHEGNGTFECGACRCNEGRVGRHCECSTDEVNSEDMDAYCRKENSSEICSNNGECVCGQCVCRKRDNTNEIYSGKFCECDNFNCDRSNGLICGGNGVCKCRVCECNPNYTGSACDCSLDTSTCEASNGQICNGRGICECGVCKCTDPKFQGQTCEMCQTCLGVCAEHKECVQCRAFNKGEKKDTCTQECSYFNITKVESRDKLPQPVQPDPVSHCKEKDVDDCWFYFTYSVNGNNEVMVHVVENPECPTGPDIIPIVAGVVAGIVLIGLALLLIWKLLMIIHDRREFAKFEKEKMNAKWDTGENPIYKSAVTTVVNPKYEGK
Sequence of Integrin beta-1 (Homo sapiens) + Integrin alpha-4 (Homo sapiens) (P13612 whole entry, looked up): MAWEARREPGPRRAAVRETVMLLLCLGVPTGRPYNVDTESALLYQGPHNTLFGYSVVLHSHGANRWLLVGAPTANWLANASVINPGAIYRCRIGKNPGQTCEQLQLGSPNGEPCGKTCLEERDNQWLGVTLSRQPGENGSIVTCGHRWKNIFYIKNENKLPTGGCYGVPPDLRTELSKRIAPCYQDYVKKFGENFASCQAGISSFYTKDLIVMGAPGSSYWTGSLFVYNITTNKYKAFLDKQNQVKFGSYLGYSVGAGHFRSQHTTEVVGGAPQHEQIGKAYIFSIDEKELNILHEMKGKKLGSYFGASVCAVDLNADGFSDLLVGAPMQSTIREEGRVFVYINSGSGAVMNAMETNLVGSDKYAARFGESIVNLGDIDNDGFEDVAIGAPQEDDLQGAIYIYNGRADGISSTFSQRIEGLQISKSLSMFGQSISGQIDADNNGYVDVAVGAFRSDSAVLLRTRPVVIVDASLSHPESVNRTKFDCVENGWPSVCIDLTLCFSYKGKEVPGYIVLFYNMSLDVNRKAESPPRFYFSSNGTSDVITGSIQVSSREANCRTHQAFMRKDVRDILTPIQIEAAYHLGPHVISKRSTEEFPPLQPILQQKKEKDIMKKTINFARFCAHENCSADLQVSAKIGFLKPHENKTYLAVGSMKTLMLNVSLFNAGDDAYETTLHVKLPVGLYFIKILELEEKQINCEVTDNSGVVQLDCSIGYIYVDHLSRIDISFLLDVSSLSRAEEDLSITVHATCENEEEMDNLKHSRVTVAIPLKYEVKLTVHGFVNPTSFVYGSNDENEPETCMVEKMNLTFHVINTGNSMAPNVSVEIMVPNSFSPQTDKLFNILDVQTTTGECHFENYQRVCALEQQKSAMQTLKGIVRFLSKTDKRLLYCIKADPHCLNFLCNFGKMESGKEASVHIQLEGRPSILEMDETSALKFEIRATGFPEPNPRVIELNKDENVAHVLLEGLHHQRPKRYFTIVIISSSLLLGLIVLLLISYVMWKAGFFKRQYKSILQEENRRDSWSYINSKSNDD
Sequence of Beta-adrenergic receptor kinase 1 (Homo sapiens) (P25098 whole entry, looked up): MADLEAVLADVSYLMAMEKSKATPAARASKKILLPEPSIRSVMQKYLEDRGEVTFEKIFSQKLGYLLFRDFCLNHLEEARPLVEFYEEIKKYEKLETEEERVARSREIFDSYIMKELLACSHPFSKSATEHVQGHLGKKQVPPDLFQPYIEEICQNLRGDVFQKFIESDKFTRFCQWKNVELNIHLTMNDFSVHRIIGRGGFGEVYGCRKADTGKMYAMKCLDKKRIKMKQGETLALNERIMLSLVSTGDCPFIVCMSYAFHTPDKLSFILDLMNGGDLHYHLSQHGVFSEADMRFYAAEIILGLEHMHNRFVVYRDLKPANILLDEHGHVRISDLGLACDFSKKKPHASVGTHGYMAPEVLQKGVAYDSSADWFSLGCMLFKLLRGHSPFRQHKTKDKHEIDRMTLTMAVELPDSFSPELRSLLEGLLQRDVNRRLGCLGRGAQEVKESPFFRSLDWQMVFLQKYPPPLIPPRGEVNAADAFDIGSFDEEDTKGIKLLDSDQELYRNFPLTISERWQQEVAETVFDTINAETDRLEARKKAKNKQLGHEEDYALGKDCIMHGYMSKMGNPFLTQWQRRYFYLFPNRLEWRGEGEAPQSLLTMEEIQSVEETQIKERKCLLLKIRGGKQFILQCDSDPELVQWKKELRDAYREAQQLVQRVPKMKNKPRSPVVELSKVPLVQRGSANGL
Sequence of AP-2 complex subunit beta (Homo sapiens) (P63010 whole entry, looked up, the tested form may be a part, one chain of several): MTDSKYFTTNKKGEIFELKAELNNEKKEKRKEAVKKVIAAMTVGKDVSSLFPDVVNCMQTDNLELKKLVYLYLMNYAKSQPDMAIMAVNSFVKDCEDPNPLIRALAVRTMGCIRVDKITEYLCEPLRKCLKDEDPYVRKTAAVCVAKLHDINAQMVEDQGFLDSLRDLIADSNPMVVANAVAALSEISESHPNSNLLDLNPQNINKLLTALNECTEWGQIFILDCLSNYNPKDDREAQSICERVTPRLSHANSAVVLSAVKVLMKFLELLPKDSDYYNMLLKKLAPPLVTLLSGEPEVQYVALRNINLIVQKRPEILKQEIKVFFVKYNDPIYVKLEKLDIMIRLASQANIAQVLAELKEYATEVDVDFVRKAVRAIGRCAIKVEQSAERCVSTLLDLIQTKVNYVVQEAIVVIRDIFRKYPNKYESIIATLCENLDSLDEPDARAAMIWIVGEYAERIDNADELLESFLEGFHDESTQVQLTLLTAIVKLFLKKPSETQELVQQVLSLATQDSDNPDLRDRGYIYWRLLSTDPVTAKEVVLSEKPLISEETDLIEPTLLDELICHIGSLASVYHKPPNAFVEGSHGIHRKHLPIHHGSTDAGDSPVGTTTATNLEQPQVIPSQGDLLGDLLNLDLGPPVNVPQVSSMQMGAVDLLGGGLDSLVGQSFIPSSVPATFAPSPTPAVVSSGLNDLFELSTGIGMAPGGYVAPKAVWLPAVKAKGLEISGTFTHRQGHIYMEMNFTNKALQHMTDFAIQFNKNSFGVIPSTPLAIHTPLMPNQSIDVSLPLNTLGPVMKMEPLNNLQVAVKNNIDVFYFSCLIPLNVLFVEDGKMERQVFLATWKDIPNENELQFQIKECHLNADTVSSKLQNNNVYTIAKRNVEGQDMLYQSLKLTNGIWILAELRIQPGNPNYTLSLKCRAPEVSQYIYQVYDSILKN
Sequence of Beta-2 adrenergic receptor (Homo sapiens) (P07550 whole entry, looked up): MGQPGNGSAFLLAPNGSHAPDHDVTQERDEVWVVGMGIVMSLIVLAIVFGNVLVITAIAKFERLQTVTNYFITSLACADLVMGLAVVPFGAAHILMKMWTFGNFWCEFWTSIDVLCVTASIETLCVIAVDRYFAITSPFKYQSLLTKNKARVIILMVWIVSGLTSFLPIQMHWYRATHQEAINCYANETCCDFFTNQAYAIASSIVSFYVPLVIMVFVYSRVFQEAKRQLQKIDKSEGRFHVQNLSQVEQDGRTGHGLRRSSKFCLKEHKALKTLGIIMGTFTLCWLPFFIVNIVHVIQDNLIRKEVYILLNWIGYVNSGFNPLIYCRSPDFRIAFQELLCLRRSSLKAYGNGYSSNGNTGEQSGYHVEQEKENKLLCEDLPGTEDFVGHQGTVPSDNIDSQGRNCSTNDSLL
Sequence of ATP-binding cassette sub-family B member 6 (Homo sapiens) (Q9NP58 whole entry, looked up): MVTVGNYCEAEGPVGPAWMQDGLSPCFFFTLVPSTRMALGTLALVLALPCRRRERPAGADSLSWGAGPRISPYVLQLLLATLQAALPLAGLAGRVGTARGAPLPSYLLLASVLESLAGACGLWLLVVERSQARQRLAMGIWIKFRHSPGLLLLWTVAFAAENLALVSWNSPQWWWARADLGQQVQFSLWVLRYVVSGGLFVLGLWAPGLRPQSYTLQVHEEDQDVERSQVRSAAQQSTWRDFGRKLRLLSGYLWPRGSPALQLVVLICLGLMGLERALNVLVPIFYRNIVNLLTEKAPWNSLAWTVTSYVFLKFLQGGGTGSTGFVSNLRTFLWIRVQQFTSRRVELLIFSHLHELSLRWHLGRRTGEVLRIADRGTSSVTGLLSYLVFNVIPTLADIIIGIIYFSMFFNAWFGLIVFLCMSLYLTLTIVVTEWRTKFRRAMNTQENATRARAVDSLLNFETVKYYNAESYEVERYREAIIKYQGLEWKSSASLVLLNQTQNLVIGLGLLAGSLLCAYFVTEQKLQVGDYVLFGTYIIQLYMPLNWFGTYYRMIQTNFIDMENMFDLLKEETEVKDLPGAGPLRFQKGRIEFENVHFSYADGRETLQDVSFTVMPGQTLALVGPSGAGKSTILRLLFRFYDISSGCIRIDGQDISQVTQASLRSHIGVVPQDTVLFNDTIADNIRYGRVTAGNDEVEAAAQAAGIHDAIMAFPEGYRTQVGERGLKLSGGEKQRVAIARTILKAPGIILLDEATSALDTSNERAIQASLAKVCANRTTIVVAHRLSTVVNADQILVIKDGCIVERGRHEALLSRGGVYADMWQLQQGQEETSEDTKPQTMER

C[C@H]1C[C@@H]2[C@H]([C@@H](O)C[C@@]3(C)[C@H]2CC[C@]3(O)C(=O)CO)[C@@]2(C)C=CC(=O)C=C12
77.3%: double positive events [10]
active: percent of DMSO control GFP [1] 85.8% | GFP response vs DMSO [2] 145%
inactive: percent response of DMSO control [3] 93.9% | GFP response vs DMSO [4] 80.3% | GFP response, % of DMSO [5] 83.6% | GFP response vs DMSO [6] 96.6% | GFP response relative to DMSO [7] 103% | GFP response vs DMSO [8] 105% | GFP response, % of DMSO [9] 99.7% | vesicle binding response [10] 227% | inhibition [11] 10.3% | superoxide response (% of plate) [12] 88.9% | aptamer binding inhibition [13] 7% | response [14] 1.51% | inhibition [15] 2.63% | response [16] 0.24% | binding (% of control) [17] 99.2% | efflux inhibition (fraction of control) [18] -0.38 | inhibition [19] 13% | differentiation response [20] 0%
102%: GFP response relative to DMSO [7, 23]
99.3%: GFP response relative to DMSO [7, 24]
98.5%: GFP response, % of DMSO [9, 22]
99.1%: GFP response, % of DMSO [9, 21]
96.6%: GFP response vs DMSO [6, 21] | GFP response vs DMSO [6, 22]

O=C(NC1CCCCC1)N1CCc2[nH]c3ccccc3c2C1
105%: GFP response, % of DMSO [9, 21]
98.3%: GFP response relative to DMSO [7, 24]
61.4%: double positive events [10]
98.1%: GFP response vs DMSO [6, 21]
107%: GFP response, % of DMSO [9, 22]
97.6%: GFP response relative to DMSO [7, 23]
active: GFP response vs DMSO [2] 147%
inactive: percent of DMSO control GFP [1] 89.3% | percent response of DMSO control [3] 119% | GFP response vs DMSO [4] 83.6% | GFP response, % of DMSO [5] 93.1% | GFP response vs DMSO [6] 98.8% | GFP response relative to DMSO [7] 97.9% | GFP response vs DMSO [8] 100% | GFP response, % of DMSO [9] 107% | vesicle binding response [10] 212% | inhibition [11] 24.9% | superoxide response (% of plate) [12] 90.3% | aptamer binding inhibition [13] 3% | response [14] 10.8% | inhibition [15] 12.6% | response [16] 13.8% | binding (% of control) [17] 219% | efflux inhibition (fraction of control) [18] 0.27 | inhibition [19] 6% | differentiation response [20] 10.6%
98.5%: GFP response vs DMSO [6, 22]

CNCCC(Oc1ccc(C(F)(F)F)cc1)c1ccccc1 (stereo not given)
97%: GFP response vs DMSO [6, 21]
99.1%: GFP response vs DMSO [6, 22]
active: GFP response vs DMSO [2] 141%
inactive: percent of DMSO control GFP [1] 89.8% | percent response of DMSO control [3] 107% | GFP response vs DMSO [4] 83.1% | GFP response, % of DMSO [5] 90.3% | GFP response vs DMSO [6] 98.4% | GFP response relative to DMSO [7] 97.4% | GFP response vs DMSO [8] 102% | GFP response, % of DMSO [9] 93.9% | vesicle binding response [10] 142% | inhibition [11] 6.46% | superoxide response (% of plate) [12] 85.8% | aptamer binding inhibition [13] 0% | response [14] 16.8% | inhibition [15] 13.5% | response [16] 1.16% | binding (% of control) [17] 94.1% | inhibition [19] 6% | differentiation response [20] -1.64%
93.4%: GFP response, % of DMSO [9, 22]
101%: GFP response relative to DMSO [7, 24]
95.6%: GFP response relative to DMSO [7, 23]
94.8%: GFP response, % of DMSO [9, 21]
58%: double positive events [10]
